Activation (% of full agonist control) and activation (% of partial agonist control) data for 38 compounds are collected here from PubChem BioAssay AID504452 (The Scripps Research Institute Molecular Screening Center, 2011).

The source made the active and inactive calls. No stated cut-off is given here; in the data, active means activation above about 85%; inactive means the rest.

This assay has as its target Peroxisome proliferator-activated receptor gamma (Homo sapiens) (UniProt P37231). Kind of assay: PPARg partial agonist activation, primary screen, cell-based, luciferase reporter, luminescence (AID 504452).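 Further: Cos-1 cells carrying PPARgamma and a response element luciferase reporter.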 The following applies: at 5 µM, stronger effect = higher value; activation (% of full agonist control): measured here: relative to full agonist control. (In general: In a reporter assay the amount or activity of a reporter protein is the signal.)

Peroxisome proliferator-activated receptor gamma (Homo sapiens), sequence (P37231 whole entry, looked up): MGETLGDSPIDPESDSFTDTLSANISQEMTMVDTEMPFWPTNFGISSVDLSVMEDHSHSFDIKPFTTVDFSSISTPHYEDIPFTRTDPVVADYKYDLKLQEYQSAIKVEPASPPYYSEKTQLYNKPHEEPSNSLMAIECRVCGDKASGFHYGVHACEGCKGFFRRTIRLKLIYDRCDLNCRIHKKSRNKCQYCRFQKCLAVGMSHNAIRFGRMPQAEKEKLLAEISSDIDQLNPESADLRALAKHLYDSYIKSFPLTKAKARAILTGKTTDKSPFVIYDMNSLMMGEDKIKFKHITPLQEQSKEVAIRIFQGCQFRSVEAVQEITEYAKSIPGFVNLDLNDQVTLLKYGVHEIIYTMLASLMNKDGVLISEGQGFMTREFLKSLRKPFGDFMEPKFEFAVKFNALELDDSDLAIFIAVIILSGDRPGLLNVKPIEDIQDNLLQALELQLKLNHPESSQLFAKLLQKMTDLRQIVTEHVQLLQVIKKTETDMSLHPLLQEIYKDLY

In the case of `CC(Oc1ccc(F)cc1)C(=O)Nc1cc(S(=O)(=O)N2CCOCC2)ccc1N1CCCCC1` (stereo unspecified), the activation (% of full agonist control) was determined as 33.8% and the activation (% of partial agonist control) was 74.8% (inactive).

In the case of `Cc1nc2ncccn2c1-c1csc(Nc2cccc(C(=O)O)c2)n1`, the activation (% of full agonist control) turned out to be 33.5% and the activation (% of partial agonist control) is 74.2% (inactive).

For the compound `COc1cc(CN2CCN(c3cccc(C)c3C)CC2)cc([N+](=O)[O-])c1O`, the activation (% of full agonist control) worked out at 33.7% and the activation (% of partial agonist control) was 74.7% (inactive).

For `COc1ccc(/C(O)=C2/C(=O)C(=O)N(Cc3ccco3)C2c2cccs2)cc1` (stereo unspecified), the activation (% of full agonist control) was found to be 32.1% and the activation (% of partial agonist control) is 71.1% (inactive).

`CN1CCN(S(=O)(=O)c2ccc(Sc3nc4ccccc4[nH]3)c3nsnc23)CC1`: the activation (% of full agonist control) was 43.8% and the activation (% of partial agonist control) was 96.9% (active).

Regarding `NC(=O)C1CCCN(Cc2c(C(=O)N3CCc4ccccc4C3)nc3ccc(Cl)cn23)C1` (stereo unspecified), the activation (% of full agonist control) was found to be 30.2% and the activation (% of partial agonist control) is 66.9% (inactive).

With `Cc1cccc(NC(=O)CN2C(=O)/C(=C3\SC(=S)N(CC4CCCO4)C3=O)c3ccccc32)c1` (stereo unspecified), the activation (% of full agonist control) was 43.3% and the activation (% of partial agonist control) is 95.8% (active).

As to `Cn1cc(CNCc2cn[nH]c2-c2ccc(F)cc2)c(-c2ccc3c(c2)OCCO3)n1`, the activation (% of full agonist control) worked out at 29.7% and the activation (% of partial agonist control) is 65.8% (inactive).

On to `N#Cc1ccc(C(=O)Nc2cc(-c3ccc(F)cc3)nn2-c2ccccc2)cc1`, for which the activation (% of full agonist control) came out at 27.4% and the activation (% of partial agonist control) was 60.6% (inactive).

Consider `Cc1ccc2nc(N3C(=O)C(O)=C(C(=O)c4ccco4)C3c3ccc(O)cc3)sc2c1` (stereo unspecified), for which the activation (% of full agonist control) is 40.9% and the activation (% of partial agonist control) is 90.5% (active).

`COc1cc2c(C(=O)N3CCN(c4ccccc4F)CC3)cn(C)c(=O)c2cc1OC`: the activation (% of full agonist control) is 24.1% and the activation (% of partial agonist control) is 53.4% (inactive).

With `COc1ccc(CN2CCN(Cc3ccc(C)cc3)C(CCO)C2)cc1OC` (stereo unspecified), the activation (% of full agonist control) stood at 33.7% and the activation (% of partial agonist control) was 74.6% (inactive).

In the case of `O=C(Cn1c(=O)c(=O)n(Cc2ccccc2)c2ccc(Cl)cc21)Nc1cc(F)ccc1F`, the activation (% of full agonist control) worked out at 28.4% and the activation (% of partial agonist control) was 62.9% (inactive).

As for `O=C(c1cccc(N2C(=O)C3C4C=CC(C4)C3C2=O)c1)N1CCN(c2ccccc2Cl)CC1` (stereo unspecified), the activation (% of full agonist control) was found to be 41.1% and the activation (% of partial agonist control) is 91% (active).

Take `CCc1ccc(N2CC(C(=O)OCC(=O)Nc3ccc(C(C)=O)cc3)CC2=O)cc1` (stereo unspecified): the activation (% of full agonist control) turned out to be 31% and the activation (% of partial agonist control) is 68.6% (inactive).

For the compound `Cc1ccc(C(=O)N2NC(c3ccccc3F)C3C(=O)N(c4cccc(C)c4)C(=O)C32)cc1` (stereo unspecified), the activation (% of full agonist control) was 33.4% and the activation (% of partial agonist control) is 73.8% (inactive).

For the compound `C=CCSc1nnc(N2C(=O)C(O)=C(C(=O)c3ccco3)C2c2ccc(F)cc2)s1` (stereo unspecified), the activation (% of full agonist control) worked out at 30.5% and the activation (% of partial agonist control) is 67.6% (inactive).

On to `CCOc1cccc(C2C(C(=O)c3ccco3)=C(O)C(=O)N2c2nnc(C)s2)c1` (stereo unspecified), for which the activation (% of full agonist control) amounted to 31.8% and the activation (% of partial agonist control) is 70.4% (inactive).

Turning to `Cc1cc(C)c2nc(N3C(=O)C(O)=C(C(=O)c4ccco4)C3c3ccc(O)cc3)sc2c1` (stereo unspecified), the activation (% of full agonist control) was 40.2% and the activation (% of partial agonist control) is 89.1% (active).

Take `COc1ccc(-c2ccc(CCC(=O)O)n2CC(=O)Nc2ccccc2C)cc1`: the activation (% of full agonist control) was determined as 35.1% and the activation (% of partial agonist control) is 77.7% (inactive).

`CC(=O)Nc1cccc(-n2c(=O)n(Cc3ccccc3)c(=O)c3[nH]cnc32)c1`: the activation (% of full agonist control) turned out to be 36.6% and the activation (% of partial agonist control) is 81.1% (inactive).

As to `O=c1c2cn(Cc3ccc(F)cc3)c3ccccc3c-2nn1Cc1ccc(F)cc1`, the activation (% of full agonist control) came to 40.3% and the activation (% of partial agonist control) is 89.3% (active).

`O=C(CN(c1ccc(F)cc1)S(=O)(=O)c1ccccc1)NC1CC2CCC1C2` (stereo unspecified): the activation (% of full agonist control) came to 24.2% and the activation (% of partial agonist control) was 53.5% (inactive).

`COc1cc(CN2CCCC(N3CCN(c4ccc(F)cc4)CC3)C2)ccc1F` (stereo unspecified): the activation (% of full agonist control) is 31.2% and the activation (% of partial agonist control) was 69% (inactive).

With `O=C(CC(C(=O)N1CCc2ccccc21)n1ccnc1)NCc1ccccc1` (stereo unspecified), the activation (% of full agonist control) is 14.1% and the activation (% of partial agonist control) is 31.2% (inactive).

For `O=C(COc1ccc([N+](=O)[O-])cc1)Nc1cccc(C(=O)Nc2ccccc2C(=O)O)c1`, the activation (% of full agonist control) worked out at 27.7% and the activation (% of partial agonist control) is 61.3% (inactive).

For the compound `COc1ccc(-c2nn(-c3ccccc3)cc2/C=C2/SC(=S)N(CCC(=O)O)C2=O)c(C)c1`, the activation (% of full agonist control) turned out to be 44.4% and the activation (% of partial agonist control) is 98.3% (active).

As for `O=C(CCCCCNC(=O)N1CCn2c1nc1ccccc12)N[C@@H](Cc1ccccc1)C(=O)O`, the activation (% of full agonist control) worked out at 32.6% and the activation (% of partial agonist control) was 72.2% (inactive).

For `O=C(Cn1nc(Cc2ccncc2)c2ccccc2c1=O)N1CCN(C(=O)c2ccco2)CC1`, the activation (% of full agonist control) was found to be 36.2% and the activation (% of partial agonist control) is 80.2% (inactive).

Regarding `CN(C)c1ccc(C(CNS(=O)(=O)c2cccc([N+](=O)[O-])c2)N2CCOCC2)cc1` (stereo unspecified), the activation (% of full agonist control) was found to be 31.9% and the activation (% of partial agonist control) is 70.6% (inactive).

`COc1ccc(N2CCN(C(=O)CNC(=O)Cn3c(C)cc4ccccc4c3=O)CC2)cc1`: the activation (% of full agonist control) was 33.3% and the activation (% of partial agonist control) was 73.7% (inactive).

As for `O=C1C(=O)N(Cc2ccccc2)C(c2cccc(O)c2)/C1=C(\O)c1ccc2c(c1)OCCO2` (stereo unspecified), the activation (% of full agonist control) was found to be 25.6% and the activation (% of partial agonist control) is 56.7% (inactive).

In the case of `CCOc1ccc(CN2CCN(Cc3cccc4nonc34)CC2CCO)cc1` (stereo unspecified), the activation (% of full agonist control) was found to be 44.9% and the activation (% of partial agonist control) is 99.4% (active).

Turning to `O=[N+]([O-])c1cc(S(=O)(=O)Nc2cccc(C(F)(F)F)c2)ccc1-n1nnc2ccccc21`, the activation (% of full agonist control) came out at 34.2% and the activation (% of partial agonist control) is 75.8% (inactive).

In the case of `COc1ccccc1NC(=O)C(=O)c1cn(CC(=O)N2CCOCC2)c2ccccc12`, the activation (% of full agonist control) is 42.3% and the activation (% of partial agonist control) was 93.5% (active).

Consider `O=C(C1CC(=O)N(c2ccc3c(c2)OCCO3)C1)N1CCN(c2ccccc2O)CC1` (stereo unspecified), for which the activation (% of full agonist control) came to 31.6% and the activation (% of partial agonist control) is 69.9% (inactive).

For `Cc1ccc(C)c(/C(O)=C2/C(=O)C(=O)N(CCN3CCOCC3)C2c2ccc(C)o2)c1` (stereo unspecified), the activation (% of full agonist control) was 9.22% and the activation (% of partial agonist control) is 20.4% (inactive).

On to `COc1ccc(N(CC(=O)N2c3ccccc3CC2C)S(=O)(=O)c2c(C)nn(C)c2C)cc1` (stereo unspecified), for which the activation (% of full agonist control) worked out at 32.3% and the activation (% of partial agonist control) is 71.5% (inactive).
